Reference: PubChem BioAssay (Tox21)
“And” between values parts separate entries of the source, which are not always exact repeats. Equal entries are not always repeated. Results filed as inconclusive are left out. A call without a number means that no potency is given here. More than one record can exist for a structure, and the calls need not agree. The source made the active and inactive calls. Calls follow the shape of the dose curve; as a rule, active = well fitted activation curve with a large enough effect in the repeat runs; inconclusive = weak or mixed curves; inactive = no such curve, though single readings can be large or run the other way.

molecular target: Nuclear receptor subfamily 1 group I member 2 (Homo sapiens) (UniProt O75469); experiment: Human pregnane X receptor (PXR) small molecule agonists, qHTS assay (AID 1346982); settings: PXR-Luc HepG2, CYP3A4 luciferase reporter, 24 h; series mostly up to 92.4 µM; also: nearly all actives have a fitted effect of over 35% in size
Sequence (O75469 whole entry, looked up): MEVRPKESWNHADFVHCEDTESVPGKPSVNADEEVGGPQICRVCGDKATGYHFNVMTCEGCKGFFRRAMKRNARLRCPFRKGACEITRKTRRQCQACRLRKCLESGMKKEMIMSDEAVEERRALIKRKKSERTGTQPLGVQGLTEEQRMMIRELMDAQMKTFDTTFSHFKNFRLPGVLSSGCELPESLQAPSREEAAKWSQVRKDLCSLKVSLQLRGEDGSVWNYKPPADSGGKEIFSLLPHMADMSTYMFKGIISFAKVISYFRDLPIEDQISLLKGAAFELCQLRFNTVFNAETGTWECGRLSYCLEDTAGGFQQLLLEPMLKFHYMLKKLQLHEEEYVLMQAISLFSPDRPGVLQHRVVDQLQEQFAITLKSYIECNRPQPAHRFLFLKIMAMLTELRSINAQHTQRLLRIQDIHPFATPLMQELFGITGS
Text: National Center for Advancing Translational Sciences [NCATS]
NIH Chemical Genomics Center [NCGC]
U.S. Environmental Protection Agency [EPA]
National Institutes of Environmental Health Sciences [NIEHS]
National Toxicology Program [NTP]
The human pregnane X receptor (hPXR) regulates the expression of several drug metabolizing enzymes and induction of these proteins is a major mechanism for developing drug resistance in cancer. One such key enzyme catalyzing the drug metabolism is cytochrome P450 3A4 (CYP3A4). Changes in CYP3A4 expression affect drug metabolism, thereby reducing the therapeutic efficacy and altering toxicological response to a drug and which finally causes adverse drug interaction. To screen Tox21 libraries for compounds that activate hPXR-mediated CYP3A4 gene expression, PXR-Luc HepG2 cells were used.
PXR-Luc HepG2 cells were dispensed at 2,000 per well in 5uL of assay medium containing 5% charcoal-stripped FBS into white solid bottom 1536-well plates (Corning Life Sciences, Corning, NY) using a Multidrop Combi (Thermo Scientific, Waltham, MA) dispenser. The assay plates were incubated at 37 C and 5% CO2 for 5hr, and then 23nL of compounds dissolved in DMSO and positive control were transferred using a Pintool station (Wako, San Diego, CA). The assay plates were incubated at 37C and 5% CO2 for 24hr. For luciferase read, 4uL of ONE-Glo reagent (Promega Corporation, Madison, WI) was added to each well of the assay plates using Flying Reagent Dispenser (FRD, Aurora Discovery, San Diego, CA) and incubated the assay plates at room temperature for 30min. The luminescence signal was quantified using a ViewLux plate reader (Perkin Elmer, Shelton, CT).
Potency is read from the fitted curve at half-maximal effect.

Compound | Potency
O=C(O)C(Cl)Cl | inactive
Cc1cc(Cl)ccc1N | inactive
CCCCCCCCCCCCCC[P+](CCCCCC)(CCCCCC)CCCCCC | 2.74 µM (active) and 3.89 µM (active) and 3.43 µM (active)
CCOP(=S)(OCC)Oc1ccc2c(C)c(Cl)c(=O)oc2c1 | 27.6 µM (active) and 19.3 µM (active) and 23.7 µM (active)
OCCOc1ccccc1 | inactive
Cc1cc(-c2ccc(N)c(C)c2)ccc1N | 53.7 µM (active) and 61.8 µM (active)
O=C(O)CCl | inactive
CCCC[N+]1(C)CCCC1 | inactive
COc1ccccc1N | inactive
CNC | inactive
COP(=O)(OC)OC=C(Cl)Cl | inactive
Oc1ccccc1-c1ccccc1 | inactive and 31.4 µM (active)
CCCC[n+]1ccc(C)cc1 | inactive and 5.45 µM (active)
O=P1(N(CCCl)CCCl)NCCCO1 (stereo not given) | inactive
O=c1[nH]c(=O)n(Cl)c(=O)n1Cl | inactive
O=C(O)C(Cl)(Cl)Cl | inactive
Nc1ccc(-c2ccc(N)cc2)cc1 | 30.3 µM (active) and 1.08 µM (active) and 34.4 µM (active)
O=c1nc(O)n(Cl)c(=O)n1Cl | inactive
CCC(=O)C(CC(C)N(C)C)(c1ccccc1)c1ccccc1 (stereo not given) | 8.67 µM (active) and 60.7 µM (active)
C=CCOC(Cn1ccnc1)c1ccc(Cl)cc1Cl (stereo not given) | 48.7 µM (active) and 15.4 µM (active) and 11.9 µM (active)

Compound | Potency
CCCCCCCCCCCCCCCCn1cc[n+](C)c1 | 7.86 µM (active) and inactive and 6.13 µM (active)
Cc1cc(Cl)ccc1OCC(=O)O | inactive
C[C@]12CCC(=O)C=C1CC[C@@H]1[C@@H]2CC[C@]2(C)C(=O)CC[C@@H]12 | 53.5 µM (active) and inactive
C1CCC(NC2CCCCC2)CC1 | inactive
CC[N+]1(C)CCCC1 | inactive
CCC[N+]1(C)CCCC1 | inactive
CC[n+]1ccccc1 | inactive and 1.21 µM (active)
CCCCn1cc[n+](C)c1C | inactive
COCC(=O)N(c1c(C)cccc1C)C(C)C(=O)OC (stereo not given) | inactive
CCC[N+]1(C)CCCCC1 | inactive
O=C(O)COc1ccc(Cl)cc1Cl | inactive
CCCCCCCCCCCCOS(=O)(=O)O | inactive
CCCCCC[n+]1ccccc1 | 11 µM (active) and inactive
CCCn1cc[n+](C)c1 | inactive
Nc1ccc(-c2ccc(N)c(Cl)c2)cc1Cl | 30.8 µM (active) and 9.69 µM (active)
CC(=O)[O][Hg][c]1ccccc1 | inactive
COc1ccc(N)cc1 | 60.6 µM (active)
CCn1cc[n+](C)c1C | inactive
CCCCCCCCn1cc[n+](C)c1 | 13.6 µM (active) and 21.7 µM (active) and 17.4 µM (active)
CN(C)[C@@H]1C(=O)C(C(N)=O)=C(O)[C@@]2(O)C(=O)C3=C(O)c4c(O)cccc4[C@@](C)(O)[C@H]3[C@H](O)[C@@H]12 | inactive
